Drawing on PubChem BioAssay AID624342 (National Center for Advancing Translational Sciences (NCATS), 2012), this text covers Potency for 3 compounds.

Activity calls are given as the source filed them. The call rests on the fitted dose curve.

A short description of the assay: qHTS for Inducers of the Endoplasmic Reticulum Stress Response (ERSR) in Human Glioma: Hit Validation. The following applies: U87-MG GRP78 promoter luciferase reporter, 16 h. The source says: Primary protein unfolding takes place for many diseases, including diabetes and hypoxia, , and triggers a reaction in the cells called ER stress response (ERSR). ). ERSR is designed as a repair mechanism, but ultimately leads to cell death via apoptosis if conditions triggering protein unfolding persist (1). The molecular clue to ERSR activation is the enhancement of the expression of key molecular chaperones, including the glucose regulated protein (GRP) 78. GRP78 is the main sensor for protein folding and the main actuator of the ERSR. In a collaboration between the Southern Research Institute and the NIH Chemical Genomics Center, a cell based screen was developed that reliably uses GRP78 as a sensor to identify small molecules as inducers of ERSR. In resting conditions, GRP78 binds proteins and acts as a natural repressor. Once unfolded proteins are present in the ER, GRP78 releases some of the repressors and binds to the unfolded proteins. The release of the repressors executes the ERSR program. Using a human glioma cell line in a miniaturized, luminescent format, a high-throughput screen was developed to identify actuators of the ERSR. In this assay, the hits identified from primary screen are re-run using the same protocol. NIH Chemical Genomics Center [NCGC] NIH Molecular Libraries Probe Centers Network [MLPCN] MLPCN Grant: DA031669 Assay Submitter (PI): Maurizio Grimaldi, Southern Research Institute (1) Soboloff, J. and S. A. Berger (2002). "Sustained ER Ca2+ depletion suppresses protein synthesis and induces activation-enhanced cell death in mast cells." J Biol Chem 277(16): 13812-20.
Stable transfected human glioma cell line, U87-MG, are dispensed at density 1000 cells/well into Greiner white solid bottom 1536-well assay plates. […] The assay plates will be incubated for 16 hours and developed by adding appropriate quantities of the Promega Bright Glo reagent. The plates will be incubated at room temperature for 10 minutes prior to being transferred into a ViewLux high-throughput CCD imager (PerkinElmer), wherein end-point measurements of luminescence are acquired.
For orientation: Quantitative high-throughput screening tests each substance at several concentrations.
On to `Cc1ccc(-c2cc(NC(=O)C(C)Oc3ccc(C)c(C)c3)on2)cc1` (stereo not drawn), for which the Potency was 30 µM (active).

Take `CC(C)Cc1nn2c(=O)cc(COC(=O)CNC(=O)c3ccc(C(C)(C)C)cc3)nc2s1`: the Potency is 30 µM (active). Consider `CC(=O)N1CCOc2cc(S(=O)(=O)Nc3c(C)cccc3C(C)C)c(Cl)cc21`, for which the Potency was 30 µM (active).
